Values without a mark were called inactive. Records with an inconclusive call do not appear. Active and inactive are the calls of the source. Unless noted, the call rests on the fitted dose curve; in most records, active means well fitted curve in the direction sought with a large enough effect in the repeat runs; inconclusive means weak or mixed curves; inactive means no such curve, though single readings can be large; an effect the other way counts as inactive or inconclusive.

From PubChem BioAssay (Tox21) come the findings set out here.

Experiment [1] has as its target Progesterone receptor (Homo sapiens) (UniProt P06401). Briefly: qHTS assay to identify small molecule antagonists of the progesterone receptor (PR) signaling pathway (AID 1346795; active means well fitted inhibition curve with a large enough effect in the signal ratio in the repeat runs, not every such curve was filed as active; the % refers to the signal ratio). Summed up:
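Antagonist mode with agonist R5020 at 1 nM final and 16 hr incubation at 37C. Reporter was beta-lactamase driven by UAS in HEK293T (PR-UAS-bla), 2% charcoal-stripped serum; signal from LiveBLAzer FRET substrate, 2 hr at room temperature.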
(In qHTS, concentration-response curves come from the screen itself.)

Experiment [2] can be described thus: qHTS assay to identify small molecule antagonists of the progesterone receptor (PR) signaling pathway - cell viability counter screen (AID 1346798). Further: nearly all actives have a fitted effect of over 50% in size. Further: potency means the concentration at half of the fitted maximal effect. Summed up:
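Cytotoxicity read as CellTiter-Glo luminescence (30 min, room temperature) in the same wells as the beta-lactamase readout. HEK293T PR-UAS-bla cells in charcoal-stripped 2% FBS received compound and R5020, then 16 h at 37C, 5% CO2.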

Experiment [3] can be described thus: qHTS assay to identify small molecule antagonists of the TGF-beta/Smad signaling pathway - cell viability counter screen (AID 1346824). Further: nearly all actives have a fitted effect of over 50% in size. Summed up: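 Cytotoxicity counter-screen run in the same wells as the beta-lactamase Smad reporter read: CellTiter-Glo luminescence after 30 min at room temperature. HEK 293T SBE-bla cells had 5 hr compound exposure at 37 C with TGF-beta1 (0.25 ng/mL stock).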

Experiment [4] can be described thus: qHTS assay to identify small molecule agonists of the TGF-beta/Smad signaling pathway - cell viability counter screen (AID 1346829). Further: top concentration of the series differs between compounds; nearly all actives have a fitted effect of over 45% in size. Summed up: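 CellTiter-Glo luminescence readout; SBE-bla HEK 293T cells, overnight plating, compound 5 hr at 37 C/5% CO2, then bla substrate 2 hr RT, then CellTiter-Glo 30 min RT.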
Experiment [5] is described as follows: qHTS assay to identify small molecule agonists of the TGF-beta/Smad signaling pathway (AID 1346859; active means well fitted activation curve with a large enough effect in the signal ratio in the repeat runs, not every such curve was filed as active; the % refers to the signal ratio; further: series mostly up to about 77 µM). Summed up:
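Fluorescence (ex 405 nm; em 460 and 530 nm) was read 2 h after LiveBLAzer FRET substrate at RT. The preceding compound treatment of overnight-plated SBE-bla HEK293T cells lasted 5 h at 37 C.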

For experiment [6], the target named is Thyrotropin-releasing hormone receptor (Homo sapiens) (UniProt P34981). Briefly: qHTS assay to identify small molecule antagonists of the thyrotropin-releasing hormone receptor (TRHR) signaling pathway (AID 1346877; active means well fitted inhibition curve with a large enough effect in the repeat runs, not every such curve was filed as active; further: series mostly up to about 51 µM). Summed up: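 Kinetic fluorescence (3 min, 1 s resolution) following stimulation with TRH at 1 nM final; HEK293 cells bearing human TRHR; 5 min compound preincubation at RT; concentration-response over 15 points, triplicates.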
Sequence of Thyrotropin-releasing hormone receptor (Homo sapiens) (P34981 whole entry, looked up): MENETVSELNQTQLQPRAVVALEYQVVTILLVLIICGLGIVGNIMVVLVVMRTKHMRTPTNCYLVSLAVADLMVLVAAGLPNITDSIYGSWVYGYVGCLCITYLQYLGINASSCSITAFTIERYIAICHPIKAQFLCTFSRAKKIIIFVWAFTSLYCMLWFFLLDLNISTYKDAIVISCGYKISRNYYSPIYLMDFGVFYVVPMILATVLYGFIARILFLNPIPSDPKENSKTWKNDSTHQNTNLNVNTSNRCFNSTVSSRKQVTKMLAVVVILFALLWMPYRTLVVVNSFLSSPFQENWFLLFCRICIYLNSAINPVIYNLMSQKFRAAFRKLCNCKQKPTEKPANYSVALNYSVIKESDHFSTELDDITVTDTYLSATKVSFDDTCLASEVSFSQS

Experiment [7] in a line: Human pregnane X receptor (PXR) small molecule agonists, qHTS cell viability counter screen (AID 1346977). Further: nearly all actives have a fitted effect of over 50% in size. Summed up: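 Same-well viability read: CellTiter-Fluor added after 23 hr compound exposure, fluorescence measured 1 hr later. Cells were PXR-Luc HepG2 seeded at 2,000/well in 5% charcoal-stripped FBS medium, rested 5 hr before dosing at 37 C.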
Experiment [8] in a line: Caspase-3/7 induction in HepG2 cells by small molecules, qHTS assay (AID 1346978). Further: nearly all actives have a fitted effect of over 15% in size. Summed up: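 Caspase-3/7 induction was measured by Caspase-Glo 3/7 luminescence (30 min, room temperature) after a 17 hr compound exposure of wild-type HepG2 cells seeded at 2,000 per well and pre-incubated 5 hr.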
Experiment [9] in a line: Caspase-3/7 induction in CHO-K1 cells by small molecules, qHTS cell viability counter screen (AID 1346979). Further: nearly all actives have a fitted effect of over 35% in size. Further: potency means the concentration at half of the fitted maximal effect. Summed up: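 Cytotoxicity counter screen: CellTiter-Fluor added to compound-treated wild-type CHO-K1 cells at 16 h (37C, 5% CO2), fluorescence measured 1 h later; same wells as caspase-3/7 measurement.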
Experiment [10] in a line: Caspase-3/7 induction in CHO-K1 cells by small molecules, qHTS assay (AID 1346980). Further: nearly all actives have a fitted effect of over 15% in size. Summed up: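 Luminescent Caspase-Glo 3/7 read (30min, room temperature) quantified apoptosis induction. Cells were wild-type CHO-K1, treated with compound for 17hr at 37 C and 5% CO2.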
Experiment [11] can be described thus: Caspase-3/7 induction in HepG2 cells by small molecules, qHTS cell viability counter screen (AID 1346981). Further: series mostly up to about 92 µM; nearly all actives have a fitted effect of over 30% in size. Summed up:
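In this quantitative HTS counter screen, compounds delivered in DMSO were left on unmodified HepG2 cells for 16 hr at 37 C. Viability was then determined fluorometrically with CellTiter-Fluor, in parallel with caspase-3/7 induction in the same wells.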

In experiment [12] the target is Nuclear receptor subfamily 1 group I member 2 (Rattus norvegicus) (UniProt Q9R1A7). Briefly: Rat pregnane X receptor (rPXR) activation by small molecules, qHTS assay (AID 1346983). Further: nearly all actives have a fitted effect of over 20% in size. Further: potency means the concentration at half of the fitted maximal effect. To be noted: rPXR luciferase reporter cells, One-Glo luminescence, 24 h; max activation: stronger effect = higher value. Summed up: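 Luminescent readout (One-Glo luciferase, 30 min room temperature) followed 24 hr compound treatment at 37 C of rPXR cells plated 2,000 per well and preincubated 5hr; qHTS format with compounds delivered in DMSO.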
Sequence of Nuclear receptor subfamily 1 group I member 2 (Rattus norvegicus) (Q9R1A7 whole entry, looked up): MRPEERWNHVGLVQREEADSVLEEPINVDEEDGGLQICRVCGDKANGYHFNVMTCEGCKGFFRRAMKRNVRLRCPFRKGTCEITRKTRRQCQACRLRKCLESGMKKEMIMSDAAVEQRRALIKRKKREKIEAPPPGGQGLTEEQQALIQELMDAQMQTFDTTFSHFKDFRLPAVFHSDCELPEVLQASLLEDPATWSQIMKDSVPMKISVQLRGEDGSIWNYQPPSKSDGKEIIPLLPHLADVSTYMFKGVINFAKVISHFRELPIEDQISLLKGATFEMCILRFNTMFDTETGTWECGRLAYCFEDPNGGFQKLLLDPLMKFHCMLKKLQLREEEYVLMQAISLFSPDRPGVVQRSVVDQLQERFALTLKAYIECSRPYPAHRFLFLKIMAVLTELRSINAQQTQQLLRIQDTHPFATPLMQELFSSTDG

The target in experiment [13] is Nuclear receptor subfamily 1 group I member 2 (Homo sapiens) (UniProt O75469). Briefly: CYP3A4 induction through human pregnane X receptor (PXR) by small molecules, qHTS assay (AID 1346984). Further: nearly all actives have a fitted effect of over 40% in size. Summed up: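 Induction measured in HepG2-based DPX-2 cells co-expressing human PXR and a CYP3A4 promoter-driven luciferase. After a 24-hour compound exposure, cells received CYP3A4 luciferin substrate at 3uM final for 3 hours, and light output was then recorded.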
Sequence of Nuclear receptor subfamily 1 group I member 2 (Homo sapiens) (O75469 whole entry, looked up): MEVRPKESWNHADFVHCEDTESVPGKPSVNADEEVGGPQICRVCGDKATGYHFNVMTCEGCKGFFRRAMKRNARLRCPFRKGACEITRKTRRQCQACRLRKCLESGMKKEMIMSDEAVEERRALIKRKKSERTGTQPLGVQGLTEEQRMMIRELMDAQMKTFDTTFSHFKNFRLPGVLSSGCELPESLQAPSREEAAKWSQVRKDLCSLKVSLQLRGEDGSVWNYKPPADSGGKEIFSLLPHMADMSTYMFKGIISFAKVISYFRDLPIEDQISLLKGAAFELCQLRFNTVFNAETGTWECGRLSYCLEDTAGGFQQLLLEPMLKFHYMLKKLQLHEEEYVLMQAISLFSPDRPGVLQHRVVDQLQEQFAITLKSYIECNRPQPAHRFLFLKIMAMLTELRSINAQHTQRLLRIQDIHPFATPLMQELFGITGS

For experiment [14] the target is unchanged. In words: Human pregnane X receptor (PXR) activation by small molecules, qHTS assay (AID 1346985). Further: nearly all actives have a fitted effect of over 40% in size. Further: potency means the concentration at half of the fitted maximal effect. Summed up:
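DPX-2 cells (HepG2 co-transfected with a PXR response element and a CYP3A4-promoter luciferase construct) were seeded at 2,000 per well, rested 5 hr at 37C, then exposed to DMSO-dissolved compounds for 24 hr. Activation was read as luciferase luminescence.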

For experiment [15], the target named is Cytochrome P450 2C19 (Homo sapiens) (UniProt P33261). In words: Cytochrome P450 Family 2 Subfamily C Member 19 (CYP2C19) small molecule antagonists: luciferase reporter qHTS assay (AID 1671197). Further: nearly all actives have a fitted effect of over 65% in size. Further: potency means the concentration at half of the fitted maximal effect. Summed up:
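Enzyme-substrate mix with proluciferin substrate (P450-Glo CYP2C19 system) preincubated with compounds 10 min at room temperature; NADPH regeneration solution added, 37C for 1 h; detection reagent stops reaction, luminescence read after 20 min. Ketoconazole positive control.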

Experiment [16] deals with Nuclear receptor subfamily 1 group I member 2 (Homo sapiens) (UniProt O75469). Briefly: Human pregnane X receptor (PXR) small molecule agonists, qHTS assay (AID 1346982). Further: nearly all actives have a fitted effect of over 35% in size. Summed up: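 Reporter HepG2 cells expressing PXR-Luc are cultured in charcoal-stripped FBS (5%), treated with compounds for 24 hr at 37 C, and assayed by ONE-Glo luminescence after 30 min at room temperature.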

For experiment [17], the target named is Cytochrome P450 2D6 (Homo sapiens) (UniProt P10635). In words: Cytochrome P450 Family 2 Subfamily D Member 6 (CYP2D6) small molecule antagonists: luciferase reporter qHTS assay (AID 1671196). Further: nearly all actives have a fitted effect of over 50% in size. Further: potency means the concentration at half of the fitted maximal effect. Summed up: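 Test chemicals meet CYP2D6 plus proluciferin substrate (10 min, RT); NADPH regenerating solution then drives turnover for 1 h. Detection reagent halts the reaction; luminescence measured after 20 min.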
Sequence of Cytochrome P450 2D6 (Homo sapiens) (P10635 whole entry, looked up): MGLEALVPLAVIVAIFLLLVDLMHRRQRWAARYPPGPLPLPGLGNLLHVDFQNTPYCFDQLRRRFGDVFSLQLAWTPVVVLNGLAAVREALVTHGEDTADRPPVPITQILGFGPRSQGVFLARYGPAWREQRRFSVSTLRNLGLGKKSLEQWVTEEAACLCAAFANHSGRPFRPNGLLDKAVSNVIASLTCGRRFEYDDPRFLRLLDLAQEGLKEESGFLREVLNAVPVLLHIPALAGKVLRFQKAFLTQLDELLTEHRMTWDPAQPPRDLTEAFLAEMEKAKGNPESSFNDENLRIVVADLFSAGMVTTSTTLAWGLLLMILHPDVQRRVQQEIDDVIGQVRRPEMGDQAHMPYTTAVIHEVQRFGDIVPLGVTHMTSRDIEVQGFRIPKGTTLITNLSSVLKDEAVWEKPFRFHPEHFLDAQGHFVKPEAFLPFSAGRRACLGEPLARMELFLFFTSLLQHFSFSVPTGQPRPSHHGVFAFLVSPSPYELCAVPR

The nature of experiment [18]: qHTS assay to identify small molecule agonists of the progesterone receptor (PR) signaling pathway - cell viability counter screen (AID 1346799; calls by dose curve; further: nearly all actives have a fitted effect of over 45% in size; further: potency means the concentration at half of the fitted maximal effect). Summed up: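 Cytotoxicity measured by CellTiter-Glo luminescence (30 min, RT) in the same wells as the PR beta-lactamase agonist read. Those HEK293T cells had 16 h compound treatment at 37 C in 2% charcoal-stripped FBS medium.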

Experiment [19] has as its target Thyrotropin-releasing hormone receptor (Homo sapiens) (UniProt P34981). Briefly: qHTS assay to identify small molecule agonists of the thyrotropin-releasing hormone receptor (TRHR) signaling pathway (AID 1346891; calls by dose curve; further: series mostly up to about 58 µM). Summed up: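 Agonist-mode intracellular calcium readout: kinetic fluorescence over 3 min at 1 s intervals after compound addition to TRHR-HEK293 cells (18 h seeded, 2 h dye-loaded at 37 C). Fifteen concentrations, triplicates.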
On the % scale 0 is the no-effect control and ±100 the full control effect.

Sequence of Cytochrome P450 2C19 (Homo sapiens) (P33261 whole entry, looked up): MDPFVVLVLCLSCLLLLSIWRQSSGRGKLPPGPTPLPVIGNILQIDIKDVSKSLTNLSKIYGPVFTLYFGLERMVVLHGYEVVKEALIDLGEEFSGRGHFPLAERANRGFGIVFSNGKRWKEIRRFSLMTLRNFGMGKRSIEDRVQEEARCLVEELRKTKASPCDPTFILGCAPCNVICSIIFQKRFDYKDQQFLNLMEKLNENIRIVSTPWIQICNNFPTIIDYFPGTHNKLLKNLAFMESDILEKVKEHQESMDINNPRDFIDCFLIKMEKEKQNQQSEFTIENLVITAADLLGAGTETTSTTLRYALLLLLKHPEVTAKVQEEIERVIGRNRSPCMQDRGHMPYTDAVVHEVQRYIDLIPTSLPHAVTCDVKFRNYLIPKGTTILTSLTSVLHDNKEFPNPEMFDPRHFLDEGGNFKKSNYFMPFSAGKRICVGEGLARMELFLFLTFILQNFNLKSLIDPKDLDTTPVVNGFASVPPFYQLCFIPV
Sequence of Progesterone receptor (Homo sapiens) (P06401 whole entry, looked up): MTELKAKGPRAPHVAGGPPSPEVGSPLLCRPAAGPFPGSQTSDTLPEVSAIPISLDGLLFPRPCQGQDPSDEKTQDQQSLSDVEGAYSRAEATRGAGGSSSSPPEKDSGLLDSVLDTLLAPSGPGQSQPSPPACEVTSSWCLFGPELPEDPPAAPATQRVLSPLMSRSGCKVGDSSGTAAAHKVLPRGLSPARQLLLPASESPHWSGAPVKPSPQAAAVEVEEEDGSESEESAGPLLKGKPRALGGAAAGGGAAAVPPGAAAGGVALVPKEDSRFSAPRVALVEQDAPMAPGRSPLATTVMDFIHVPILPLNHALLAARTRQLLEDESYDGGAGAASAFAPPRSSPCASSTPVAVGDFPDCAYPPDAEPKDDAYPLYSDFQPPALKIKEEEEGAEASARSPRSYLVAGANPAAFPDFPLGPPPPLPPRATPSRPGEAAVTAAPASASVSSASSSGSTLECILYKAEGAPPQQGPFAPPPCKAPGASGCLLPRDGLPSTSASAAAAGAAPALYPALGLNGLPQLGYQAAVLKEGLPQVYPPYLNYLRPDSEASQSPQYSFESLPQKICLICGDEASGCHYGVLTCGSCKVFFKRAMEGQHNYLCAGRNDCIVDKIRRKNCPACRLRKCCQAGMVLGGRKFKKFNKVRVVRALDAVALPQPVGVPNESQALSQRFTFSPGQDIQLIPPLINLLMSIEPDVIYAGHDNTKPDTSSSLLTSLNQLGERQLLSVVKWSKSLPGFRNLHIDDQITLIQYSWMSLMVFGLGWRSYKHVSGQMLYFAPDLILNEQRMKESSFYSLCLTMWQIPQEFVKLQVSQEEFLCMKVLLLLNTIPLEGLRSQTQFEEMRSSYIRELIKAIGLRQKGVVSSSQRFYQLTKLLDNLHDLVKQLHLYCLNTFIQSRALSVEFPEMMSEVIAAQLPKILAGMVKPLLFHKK

With `c1ccc2sc(SN3CCOCC3)nc2c1`, the Potency entry in experiment [1], in [2], in experiment [7], in [9], in experiment [11] and in experiment [13] was “inactive” each time. Besides, the compound was called inactive in experiment [3], in [4], in experiment [5], in [6], in experiment [8] and in [10]. The values for the Potency in experiment [12], in experiment [14] and in [15] were 28.2 µM (active), 10 µM (active) and 17.4 µM (active), respectively.

Consider `CC(=O)O[C@@]12CO[C@@H]1C[C@H](O)[C@@]1(C)C(=O)[C@H](O)C3=C(C)[C@@H](OC(=O)[C@H](O)[C@@H](NC(=O)OC(C)(C)C)c4ccccc4)C[C@@](O)([C@@H](OC(=O)c4ccccc4)[C@H]21)C3(C)C`, for which the Potency result in experiment [1], in experiment [7], in experiment [16], in experiment [13] and in [15] was “inactive” in each case. For the same compound, the compound was classed as inactive in [3], in [4], in experiment [5] and in experiment [10]. Also, the Potency was 11.9 µM (active) in [9] and 38.9 µM (active) in [17].

Regarding `CCN(C=O)CC`, the Potency in experiment [18] is 49.8 µM (active); in [17] it was 72.9 µM (active). For the same compound, the outcome in experiment [3], in experiment [4], in [5], in [6], in experiment [8] and in experiment [10] was inactive. In addition, the Potency result in experiment [19], in experiment [7], in experiment [9], in experiment [11], in [16] and in experiment [15] was “inactive” each time.

Consider `O=C(O)Cc1csc(-c2ccc(Cl)cc2)n1`, for which the Potency result in experiment [2], in [19], in experiment [7], in experiment [9], in experiment [11] and in [16] was “inactive” throughout. Besides, the Potency entry in [13], in experiment [14] and in experiment [17] was “inactive” throughout. The compound was called inactive in experiment [3], in [4], in experiment [6], in [8] and in experiment [10]. The max activation in experiment [12] is -2.73%.

Consider `CC(N)C12CC3CC(CC(C3)C1)C2` (centres undefined), for which the Potency result in experiment [1], in [2], in experiment [19], in experiment [7], in experiment [9] and in [11] was “inactive” each time. Moreover, the Potency result in experiment [16], in [13], in experiment [14] and in experiment [15] was “inactive” each time. Moreover, the call in [3], in experiment [4], in experiment [5], in [6], in experiment [8] and in experiment [10] was inactive. Also, the max activation in experiment [12] is 8.41%.

Take `CCNS(=O)(=O)c1ccc(C)cc1`: the Potency result in [2], in [18], in [19], in experiment [7], in [9] and in experiment [11] was “inactive” in each case. In addition, the Potency entry in experiment [16] was “inactive”. Also, the compound was classed as inactive in experiment [3], in experiment [4], in experiment [5], in experiment [6], in [8] and in experiment [10]. In addition, in experiment [15], the Potency was 20.6 µM (active).

Consider `COc1cc(C)nc(-n2nc(C)cc2OC)n1`, for which the results for the Potency in experiment [2] and in experiment [18] were 11.9 µM (active) and 8.41 µM (active), respectively. Besides, the result in [3], in [4], in experiment [5], in [8] and in experiment [10] was inactive. In addition, the Potency entry in experiment [7], in experiment [9] and in experiment [11] was “inactive” in each case. Moreover, the max activation in experiment [12] is 0.673%.

Turning to `NC(=O)NC1N=C([O][Al])NC1=O` (centres undefined), the Potency entry in experiment [1], in [18], in experiment [19], in experiment [7], in experiment [9] and in [11] was “inactive” each time. Moreover, the Potency result in experiment [16] and in experiment [15] was “inactive” throughout. Besides, the compound was classed as inactive in [3], in experiment [5], in [6], in experiment [8] and in experiment [10].

As to `C[N+](C)(C)CCCCCCCCCC[N+](C)(C)C`, the Potency entry in experiment [2], in experiment [18], in [7], in experiment [9], in experiment [11] and in experiment [16] was “inactive” throughout. Also, the Potency result in [13], in [14] and in experiment [17] was “inactive” in each case. The result in [3], in [4], in [5] and in experiment [10] was inactive. Besides, in experiment [12], the max activation is -3.83%.
